Reference: the supplement of paper PMC10127200
Where a name gives a salt, the structure may show the parent alone.

Tests used:
Assay in all cases: Euclidean distance of Cell Painting phenotypic profile (signed KS, 77 features) to DMSO centroid (dimensionless distance); 5 or 10 uM (library dependent); higher = stronger phenotypic change vs DMSO (phenoactivity)
Conditions in all cases: 48 h
[1] = tested on: 786-O
Outline: (§1)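 Phenoactivity is computed as Euclidean distance to the median vehicle profile. The profiles, drawn from 77 Harmony features scored as signed Kolmogorov-Smirnov statistics versus same-plate vehicle wells, were corrected for plate position, correlation-weighted and replicate-averaged at the top dose. Stained cells were imaged confocally at 20X (9 fields/well) after 48 h with library compounds at 10 or 5 uM, 0.1% DMSO final, in five cancer lines and a healthy fibroblast line.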

[2] = tested on: A549
Outline: as §1

[3] = tested on: DU145
Outline: as §1

[4] = tested on: FB
Outline: as §1

[5] = tested on: HEPG2
Outline: as §1

[6] = tested on: OVCAR4
Outline: as §1

Row | Structure (SMILES) | Euclidean distance [1] | Euclidean distance [2] | Euclidean distance [3] | Euclidean distance [4] | Euclidean distance [5] | Euclidean distance [6]
1 | NS(=O)(=O)NCCNc1nonc1/C(=N/O)Nc1ccc(F)c(Br)c1 | 1.34 | 1.13 | 1.07 | 1.35 | 0.971 | 0.884
2 | Oc1cccc(-c2nc(N3CCOCC3)c3oc4ncccc4c3n2)c1 | 1.25 | 3.67 | 1.5 | 2.89 | 0.936 | 2.62
3 | CCn1c(=O)c2c(nc(/C=C/c3ccc(OC)c(OC)c3)n2C)n(CC)c1=O [Istradefylline] | 1.47 | 1.5 | 0.734 | 1.18 | 0.77 | 1.44
4 | Cl.NCCCC[C@H](N)C(=O)O [L-Lysine hydrochloride] | 0.954 | 1.04 | 0.836 | 0.872 | 1.27 | 0.646
5 | CN1CCN(CCCN2c3ccccc3Sc3ccc(Cl)cc32)CC1 [Prochlorperazine dimaleate salt] | 1.84 | 2.24 | 1.63 | 2.19 | 2.85 | 1.67
6 | CC(=O)Nc1ncc([N+](=O)[O-])s1 [Nithiamide] | 0.999 | 0.607 | 0.822 | 0.606 | 2.08 | 0.885
7 | COC[C@H]1C[C@@H](c2nc(-c3ccc4c(c3)COc3cc5c(ccc6nc([C@@H]7CC[C@H](C)N7C(=O)[C@@H](NC(=O)OC)C(C)C)[nH]c65)cc3-4)c[nH]2)N(C(=O)[C@H](NC(=O)OC)c2ccccc2)C1 [Velpatasvir] | 1.14 | 1.43 | 1.28 | 2.05 | 1.32 | 1.1
8 | C[C@H]1[C@H](OC(=O)CCC(=O)O)O[C@@H]2O[C@@]3(C)CC[C@H]4[C@H](C)CC[C@@H]1[C@@]24OO3 [Artesunate] | 1.44 | 2.06 | 1.01 | 1.66 | 1.03 | 1.88
9 | CCCCc1ncc(/C=C(\Cc2cccs2)C(=O)O)n1Cc1ccc(C(=O)O)cc1 [Eprosartan Mesylate] | 0.683 | 0.706 | 1.64 | 0.647 | 1.3 | 1.44
10 | CCOc1cc2ncc(C#N)c(Nc3ccc(F)c(Cl)c3)c2cc1NC(=O)/C=C/CN(C)C [Pelitinib (EKB-569)] | 2.29 | 3.19 | 4.45 | 4.45 | 2.63 | 2.82
11 | CC(C)(C)NCC(O)c1ccc(O)c(CO)c1 (configuration not stated) [Salbutamol] | 1.03 | 0.738 | 1.09 | 0.676 | 0.894 | 0.709
12 | NC(=O)N/N=C/c1ccc([N+](=O)[O-])o1 [Nitrofural] | 1.31 | 0.907 | 1.62 | 1 | 0.466 | 1.22
